SENP7 block: SENP7 protease inhibitors, primary screen, biochemical, luminescence, uHTS | 330,000 compounds, 1.5% hits | inhibition, % at 5 µM | AID 434973, 2010 | Sentrin-specific protease 7 (Homo sapiens), Q9BQF6 | recombinant SENP7, Z-RLRGG-aminoluciferin luminescence, 40 min;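 active = inhibition above about 50% at the single test dose, limit read from the data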
AHR act: AHR activators, primary screen, cell-based, luminescence, luciferase reporter, human | AHR-responsive luciferase reporter cells | activation, % at 5 µM | 320,000 compounds, 2.5% hits | Aryl hydrocarbon receptor (Homo sapiens), P35869; in the data active = activation above about 47%
EBI2 antag: EBI2 receptor antagonists, beta-arrestin recruitment, primary screen, cell-based, luminescence, 7a,25-OHC stimulation, uHTS | 360,000 compounds, 0.81% hits | AID 651636, 2012 | G-protein coupled receptor 183 (Homo sapiens), P32249 | 7a,25-OHC stimulated | inhibition, % at 5 µM; in the data active = inhibition above about 38%;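 also: enzyme fragment complementation signal reports receptor beta-arrestin coupling in cells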
Target sequence (P32249 whole entry, looked up, the tested form may be a part): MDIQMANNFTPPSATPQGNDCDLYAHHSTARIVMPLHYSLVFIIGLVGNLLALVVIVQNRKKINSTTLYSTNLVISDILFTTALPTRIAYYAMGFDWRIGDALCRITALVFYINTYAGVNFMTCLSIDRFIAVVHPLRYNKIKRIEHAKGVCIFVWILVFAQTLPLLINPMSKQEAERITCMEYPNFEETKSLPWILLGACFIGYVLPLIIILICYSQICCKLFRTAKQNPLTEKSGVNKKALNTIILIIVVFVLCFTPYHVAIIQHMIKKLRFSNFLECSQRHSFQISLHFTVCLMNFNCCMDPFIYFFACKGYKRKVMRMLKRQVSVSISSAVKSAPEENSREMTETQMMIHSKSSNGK
SENP8 block-1: human SENP8 protease inhibitors, primary screen, biochemical, fluorescence, Nedd8 protein substrate, uHTS; recombinant SENP8; inhibition, % at 20 µM; Sentrin-specific protease 8 (Homo sapiens), Q96LD8; 360,000 compounds, 0.64% hits; in the data active = inhibition mostly above about 40%, no sharp cut-off; inactive = mostly below about 27%
Target sequence (Q96LD8 whole entry, looked up): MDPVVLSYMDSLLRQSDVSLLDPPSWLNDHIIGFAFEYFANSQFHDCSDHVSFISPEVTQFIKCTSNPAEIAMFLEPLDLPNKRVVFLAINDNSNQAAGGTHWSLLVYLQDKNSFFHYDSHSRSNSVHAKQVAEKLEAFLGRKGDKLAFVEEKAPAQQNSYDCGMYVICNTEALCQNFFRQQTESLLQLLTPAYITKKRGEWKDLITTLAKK
SENP8 block-2: SENP8 protease inhibitors, primary screen, biochemical, luminescence | Sentrin-specific protease 8 (Homo sapiens), Q96LD8 | purified SENP8, Z-RLRGG-aminoluciferin cleavage | inhibition, % at 10 µM | 330,000 compounds, 1.2% hits; in the data active = inhibition above about 50%
SENP6 inh: SENP6 protease inhibitors, primary screen, biochemical, luminescence, uHTS; 330,000 compounds, 1.8% hits; inhibition, % at 10 µM; Sentrin-specific protease 6 (Homo sapiens), Q9GZR1; Recombinant SENP6 catalytic domain, aminoluciferin luminescence;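 active = inhibition above about 50% at the single tested dose, limit read from the data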
AHR act cf: AHR activators, confirmation, cell-based, luminescence, luciferase reporter, human; shares compounds with AHR act; human cells, AHR-responsive luciferase reporter; 2,300 compounds, 87% hits; activation, % at 9 µM; in the data active = activation above about 49%;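 also: HepG2 hepatoma cells carrying a DRE-driven firefly luciferase reporter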
PXR counter: human PXR activators, counter-screen for AHR activator project, cell-based, luciferase luminescence; shares compounds with AHR act; cell-based PXR reporter; activation, % at 11.6 µM; 2,300 compounds, 88% hits; AID 434939, 2010; in the data active = activation above about 11%;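 also: human hepatoma DPX-2 cells expressing full-length human PXR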
A number is an active result; - = inactive; . = no result given. Most compounds without a hit are left out; they make up all but 5% or so of the library.

SMILES	SENP7 block	AHR act	EBI2 antag	SENP8 block-1	SENP8 block-2	SENP6 inh	AHR act cf	PXR counter
COc1cccc2c(=O)c3cccc(N)c3[nH]c12	-	80	-	-	-	-	60	.
CCCc1nnc(SCC(=O)N2CCCCC2C)n1CCOC (stereo unspecified)	-	-	-	-	-	-	.	.
CCOc1ccccc1CN1CCN(Cc2c[nH]c3ccccc23)CC1CCO (stereo unspecified)	-	.	-	-	-	-	.	.
COc1ccc(Cl)cc1Nc1nc(-c2sc(NC(=O)c3ccco3)nc2C)cs1	-	106	-	-	-	-	75	21
Cc1ccc(Nc2ccc(-n3ccnc3)nn2)cc1C	-	91	-	-	-	-	48	-
Cn1cc(C(=O)N/N=C/C(Br)=C\c2ccccc2)ccc1=O	-	112	-	-	-	-	77	11
COc1cccc(C=Nc2ccccc2C(=O)Nc2nccs2)c1OC	-	-	-	-	-	-	.	.
COc1ccc(C(=O)N2CCCC(c3cc(C(=O)NCc4cccnc4)no3)C2)cc1 (stereo unspecified)	.	.	-	-	.	.	.	.
Cc1ccc(NC(=O)c2ccc(Cl)c(NC(=O)c3cccs3)c2)cc1	-	131	-	-	-	-	73	41
O=C(NNC(=S)Nc1ccc(F)c(Cl)c1)c1ccccc1Br	-	-	-	-	-	-	.	.
Cc1ccccc1S(=O)(=O)NC(=O)C1(C)CCN1C(=O)C1(c2ccc(Cl)cc2)CCC1 (stereo unspecified)	.	.	-	-	.	.	.	.
COc1ccc(C2=CCC3CCCCN3C2)cc1OC (stereo unspecified)	-	-	-	-	-	-	.	.
Cc1cc(C(F)(F)F)nc(CCNC(=O)C2CCC(=O)N(Cc3cccc(F)c3)C2)n1 (stereo unspecified)	-	-	-	-	-	-	.	.
Cc1ccc(NNC(=O)c2snnc2C)cc1Cl	-	-	-	-	-	-	.	.
O=c1nc2sc3ccccc3n2c(=O)n1-c1cccc(Cl)c1	-	81	-	-	-	-	115	33
Nc1c(Cl)cc(-c2csc(NC(CO)c3nc4ccccc4n3CCOCCO)n2)cc1Cl (stereo unspecified)	-	80	-	-	-	-	90	104
O=c1[nH]c(-c2ccc(O)cc2)nc2scc(-c3cccs3)c12	-	124	-	-	-	-	86	23
Cc1cccc(-n2ncc3c(NCCCn4ccnc4)ncnc32)c1	-	83	-	-	-	-	57	45
N/C(=N\OC(=O)c1ccc(=O)n(Cc2ccccc2)c1)c1ccccn1	-	-	-	-	-	-	.	.
Cc1ccc(/C=C/C(=O)OCC(=O)N(C)c2c(N)n(Cc3ccccc3)c(=O)[nH]c2=O)o1	.	.	-	-	.	.	.	.
Cn1c(=O)c2c(nc(N/N=C3\CCCc4ccccc43)n2Cc2ccc(F)cc2)n(C)c1=O	-	95	-	-	-	-	89	40
CN(CC(=O)Nc1ccc(Cl)cc1)CC(=O)N1CCc2ccccc21	.	.	-	-	.	.	.	.
COc1ccccc1N(CC(=O)Nc1ccc2c(c1)OCO2)S(=O)(=O)c1ccccc1	-	98.4	-	-	-	-	96.7	186.8
COc1ccccc1NC(=O)C(=N\O)/C(C)=N/O	-	89	-	-	-	-	116	25
Cc1c(C)c2cc(Cl)c(OCC(=O)Nc3ccccn3)cc2oc1=O	.	.	-	-	.	.	.	.
SMILES	SENP7 block	AHR act	EBI2 antag	SENP8 block-1	SENP8 block-2	SENP6 inh	AHR act cf	PXR counter
Cc1cccc(NC2=C(NC(=O)c3ccccc3)C(=O)c3ccccc3C2=O)c1	-	106	-	76	-	-	103	124
Cc1ccccc1Nc1nc(-c2ccccc2)c(C(=O)Nc2cccnc2)s1	-	80.7	-	-	-	-	57.0	65.0
CCNC(=S)/N=C(/Nc1ccccc1)Nc1nc(C)cc(C)n1	-	80	-	-	-	-	113	64
CCc1ccc(/C(C)=N/NC(=O)c2c[nH]c3ccccc23)s1	-	141.4	-	-	-	-	115.2	58.9
Cc1ccc(-n2nnc(-c3cc4ccccc4nc3Cl)n2)cc1	-	-	-	-	-	-	.	.
CCn1c(/C=N/Nc2ccc(C(=O)O)cc2)nc2ccccc21	-	-	-	-	-	-	.	.
NC(c1ccccc1)c1csc(Nc2ccc(S(N)(=O)=O)cc2)n1 (stereo unspecified)	.	.	-	-	.	.	.	.
CC1CC1C(=O)Nc1nc2ccc(S(C)(=O)=O)cc2s1 (stereo unspecified)	-	-	-	-	-	-	.	.
CNC(=O)c1[nH]cnc1C(=O)Nc1cccc(C)c1	-	101	-	-	-	-	133	24
CC(=O)N1c2ccc(S(=O)(=O)N3CCCCC3)cc2CC1C(=O)NCc1ccc(N(C)C)cc1 (stereo unspecified)	-	-	-	-	-	-	.	.
COc1ccc(Cl)cc1NCCC(O)c1ccc(F)cc1 (stereo unspecified)	-	89	-	-	-	-	-	40
O=c1c[n+]([O-])c2ccccc2n1OCc1c(F)cccc1F	-	80	-	-	-	-	92	43
[O-]C1=N/[N+](=C/c2ccccc2)CC1	-	-	-	-	-	-	.	.
C/C(=N\NC(=O)c1c[nH]c2ccccc12)c1ccccn1	-	-	-	-	-	-	.	.
COc1ccc(Nc2ncnc3ccc(Br)cc23)cc1OC	-	86	-	-	-	-	72	18
COc1ccc(Br)c(Cn2c(C)c(C(=O)NCc3ccccc3C(F)(F)F)sc2=O)c1	.	.	-	-	.	.	.	.
O=C(NCc1cccnc1)c1cnc2sccn2c1=O	-	81	-	-	-	-	-	-
C/C(=N\NC(=O)c1cc([N+](=O)[O-])cc([N+](=O)[O-])c1)c1ccco1	-	-	-	-	-	-	.	.
[O-]/[N+](=C/c1cccnc1)c1ccc(Br)cc1	-	93	-	-	-	-	117	18
O=S(=O)(/N=C(/Nc1cccc2ccccc12)c1ccccc1)c1ccc(Br)cc1	-	-	-	-	-	-	.	.
Cc1cc(C)c2c(CN3CCN(Cc4ccccc4)CC3)cc(=O)oc2c1	-	.	-	-	-	-	.	.
CCc1nnc(NS(=O)(=O)c2ccc(NS(=O)(=O)c3ccccc3[N+](=O)[O-])cc2)s1	-	-	-	-	-	-	.	.
CC(=O)NC(c1cccs1)c1cc(Cl)c2ccccc2c1O (stereo unspecified)	-	-	-	-	-	-	.	.
CN(C)CCNC(=O)c1sc2nc(-c3ccccc3)cc(C(F)(F)F)c2c1N	-	91	-	-	-	-	100	11

High-throughput results deposited in PubChem BioAssay by several laboratories.
